Test results: PubChem BioAssay AID463173 (ICCB-Longwood Screening Facility, Harvard Medical School, 2010)
In all, about 52,000 compounds went through this assay and about 4,300 (8.3%) were called active. For the sample, actives were picked, then their nearest neighbours and some compounds at random. Unmarked numbers belong to inactive results. Cut-off read from the data, not from the text of the source: active = survival mostly below about 52% (no sharp cut-off); inactive = mostly above about 56%.

What follows are compounds tested on DeltatarO mutant (assay: growth inhibition of S. aureus wild type versus tarO mutant, primary screen, teichoic acid synthesis inhibitors, RN4220, OD600 (AID 463173)). Settings: OD600, 18 h, hits give low values, screened at 18.75 µg/mL (by protocol).

| SMILES | survival |
| --- | --- |
| CC1CCc2onc(C(=O)N3CCN(c4cccc(C(F)(F)F)c4)CC3)c2C1 (stereo not drawn) | 37% (active) |
| COC(=O)c1ccc(NC(=O)N2CCC(CN3CCc4ccccc4C3)CC2)cc1 | 6% (active) |
| CCOC(=O)c1cnc2cc(-c3ccc(Cl)cc3)nn2c1-c1ccccc1 | 68% |
| CCC1(C)Cc2c(sc3nc(SC)n(-c4ccc(C)cc4)c(=O)c23)CO1 (stereo not drawn) | 33% (active) |
| COc1ccc(NC(=O)Cn2nc(SC)c(S(=O)(=O)c3ccc(C)cc3)c2N)cc1OC | 25% (active) |
| Cc1ccc(SCCNC(=O)CN(c2cccc(C)c2C)S(C)(=O)=O)cc1 | 57% |
| COC(=O)c1cc2occc2n1Cc1nc(-c2ccccc2F)oc1C | 102% |
| Cc1cccc(C(=O)NCCc2nc3ccccc3n2Cc2ccc(Cl)cc2)c1 | 79% |
| Cc1cccc(N2CCN(C(=O)c3ccc4c(c3)N(Cc3ccccc3)C(=O)c3ccccc3S4(=O)=O)CC2C)c1 (stereo not drawn) | 63% |
| Cc1c(CN2CCOCC2)c(=O)n(-c2ccccc2)n1C | 87% |
| N#Cc1cc2c(ccc3ccccc32)oc1=O | 71% |
| CSc1ccc(CCNC(=O)c2ccc3c(c2)nc2n3CCC(C)C2)cc1 (stereo not drawn) | 83% |
| Cn1c(/C(C#N)=C/c2ccccc2Br)nc2ccccc21 | 79% |
| COc1ccc(CNC(=O)C(=O)NCC(c2ccc3c(c2)OCO3)N2CCOCC2)cc1 (stereo not drawn) | 99% |
| Cc1cccc(N(C)c2ccc3cc(S(=O)(=O)N4CCCC4)ccc3n2)c1 | 96% |
| O=C(CN1C(=O)CCSc2ccccc21)Nc1ccccc1F | 85% |
| Cc1ccc(NC(=O)Cn2ncn3c(cc4ccccc43)c2=O)cc1F | 84% |
| CCCCNC(=O)CSc1nc2nc(C)c(Cc3ccccc3C)c(C)n2n1 | 39% (active) |
| CCc1nnc(NC(=O)c2nc(SCc3ccccc3F)ncc2Cl)s1 | 31% (active) |
| COCCNc1ccc(-c2nc(-c3ccco3)no2)cc1[N+](=O)[O-] | 54% |
| O=C(/C=C/c1ccco1)Nc1ccc(Cl)c(-c2nc3cc(Cl)ccc3o2)c1 | 65% |
| Cc1cccc(NC(=O)c2cc(S(=O)(=O)NCCc3ccccc3)ccc2F)c1C | 73% |

| SMILES | survival |
| --- | --- |
| O=c1nc2sc3ccccc3n2c(=O)n1-c1ccc(Cl)c(Cl)c1 | 22% (active) |
| COc1ccc(CNc2nc(-c3ccco3)nn2S(=O)(=O)c2ccc(Cl)cc2)cc1OC | 61% |
| COc1cc(C2CC(=O)N(Cc3ccc(F)cc3)c3ccccc3S2)cc(OC)c1OC (stereo not drawn) | 75% |
| CC(C)c1ccc(NC(=O)C(Cc2ccccc2)n2cccc2)cc1 (stereo not drawn) | 23% (active) |
| COc1ccc(S(=O)(=O)NCCc2sc(C)nc2C)cc1F | 88% |
| O=C(Nc1ccc(CN2CCCCC2)cc1)c1cccnc1Cl | 71% |
| CNc1ccc(-c2nc(-c3ccncc3)no2)cc1[N+](=O)[O-] | 108% |
| CCN(C(=O)CSc1nc(-c2ccc(C(C)C)cc2)no1)c1cccc(C)c1 | 84% |
| CC(C)c1cc(C(=O)NCc2ccccc2)no1 | 54% |
| CCOc1cc(C(=O)OCc2cc(=O)n3c(C)csc3n2)cc(OCC)c1OCC | -1% (active) |
| Cc1ccc(C)c(OCC(=O)Nc2ccc(S(=O)(=O)Nc3onc(C)c3C)cc2)c1C | 165% |
| Cc1ccc2c(=O)cc(C(=O)Nc3c(C)cccc3C)oc2c1 | 44% (active) |
| CC1=C(c2ccc(C)c(C)c2)S(=O)(=O)N=C1N1CCC(C(=O)NC(C)c2ccccc2)CC1 (stereo not drawn) | 84% |
| O=C(Cc1ccccc1F)N1CCC(c2nc3c(nnn3Cc3ccc(F)cc3)c(=O)[nH]2)CC1 | 72% |
| COc1ccccc1-c1cc(-c2ccc(O)cc2)nc(N)c1C#N | 12% (active) |
| COc1ccc(NC(=O)c2ccc3c(=O)n4nc(Nc5cccc(Cl)c5C)sc4nc3c2)cc1 | 67% |
| Cc1ccc(-c2noc(-c3ccc(NCC4CCCO4)c([N+](=O)[O-])c3)n2)cc1 (stereo not drawn) | 74% |
| Cc1ccc(-c2n[nH]c3c2C(c2cccc(O)c2)N(c2ccc(C(=O)O)cc2)C3=O)cc1 (stereo not drawn) | 86% |
| Cc1nc(-c2ccc(F)cc2)sc1CCNC(=O)c1ccco1 | 116% |
| CCCC12CN3CC(C)(CN(C1)C3c1ccc(CC)cc1)C2=O (stereo not drawn) | 87% |
| COc1cc(NC(=O)c2ncn(-c3ccccc3)n2)cc(OC)c1 | 63% |
| O=C(Nc1ccccn1)NC12CC3CC(CC(C3)C1)C2 | 106% |

| SMILES | survival |
| --- | --- |
| Cc1ccc2onc(CC(=O)N3CCN(c4cc(Cl)ccc4C)CC3)c2c1 | 96% |
| COC(=O)c1ccccc1NC(=O)c1cnc2c(-c3cccc(C)c3)c(C)nn2c1C | 128% |
| Cc1cccc(C(=O)N2CCc3cc(CNC(=O)CSc4ccccc4)ccc32)c1 | 77% |
| Cc1ccc2nc(Cl)c3cc(C(=O)NC4CCC(C)CC4)sc3c2c1 (stereo not drawn) | 57% |
| CC1(c2ccc(Cl)cc2)CC(C)(C)N(C(=O)c2cccc(F)c2)c2ccccc21 (stereo not drawn) | 11% (active) |
| CN1c2ccc(Cl)cc2-c2nc(SCC(=O)NCc3ccc(F)cc3)ncc2S1(=O)=O | 117% |
| O=S(=O)(c1ccc(Cl)cc1)c1nc(-c2cccs2)oc1N1CCCCC1 | 45% (active) |
| O=C(c1ccc2c(c1)N(Cc1ccccc1)C(=O)c1ccccc1S2(=O)=O)N1CCc2ccccc21 | 81% |
| CN1CCN(C(CNC(=O)C(=O)Nc2ccccc2C#N)c2ccc3c(c2)OCO3)CC1 (stereo not drawn) | 73% |
| CCOC(=O)c1ccccc1NC(=O)C1CCN(c2ncnc3c2nc2n3CCCCC2)CC1 | 62% |
| COc1ccc(C2CC(=O)c3cc(-c4nc(-c5ccc(Cl)cc5)c(C)s4)c(=O)[nH]c3C2)cc1 (stereo not drawn) | 70% (active) |
| CCOc1ccc(-c2nonc2NC(=O)c2oc3ccc(C)cc3c2C)cc1OCC | 43% |
| CCOC(=O)c1oc2c(c1C)-c1nn(Cc3cccc(Cl)c3)cc1CC2 | 53% |
| COc1cccc(CNC(=O)c2cnc(N3CCCCC3)c3ccccc23)c1 | 86% |
| CCC(C)NC(=O)c1cn(CC)c2ccc(S(=O)(=O)N3CCCCC3)cc2c1=O (stereo not drawn) | 84% |
| CC(C)(C)c1ccc(Cn2c(=N)n(CC(O)c3ccco3)c3ccccc32)cc1 (stereo not drawn) | 5% (active) |
| COCCCNC(=O)C1CCN(Cc2nc(-c3ccc(OC)c(OC)c3)oc2C)CC1 | 88% |
| COc1ccc(NC(=O)c2cc(-c3ccccc3O)no2)cc1 | 69% |
| COc1ccccc1N1CCN(C(=O)Cn2c(=O)n3nc(-c4cccc(F)c4)nc3c3ccccc32)CC1 | 71% |
| CC(=O)Nc1ccc(/C=C/c2noc(-c3ccccc3O)n2)cc1 | 75% |
| CCc1nn2c(=O)cc(COC(=O)c3ccccc3NC(=O)COc3ccccc3C)nc2s1 | 72% |
| COc1ccccc1NC(=O)CN1C(=O)C(C)(C)c2ccccc21 | 85% |

| SMILES | survival |
| --- | --- |
| COc1ccccc1Nc1nc(-c2ccccc2F)nc2ccccc12 | 73% |
| COc1ccc(NC(=O)c2ccc3c(c2)N(Cc2cccc(Cl)c2)C(=O)c2ccccc2S3=O)cc1Cl (stereo not drawn) | 112% |
| Cc1cc2c(C)nc3ccc(C(=O)O)cc3c2o1 | 71% |
| COc1ccc(CCN2C(=O)N(c3ccc(F)cc3)C(=O)C2CC(=O)Nc2ccc(OC)cc2)cc1 (stereo not drawn) | 67% |
| O=C(Cn1ccc2cc(S(=O)(=O)N3CCCCC3)ccc21)NCCc1ccccc1Cl | -4% (active) |
| CCC(=O)N1CCc2cc(Br)cc(S(=O)(=O)CCC(=O)NCc3ccc(Cl)cc3)c21 | 78% |
| CCOc1ccc(S(=O)(=O)N(CC(=O)N2CCCCC2)c2ccccc2)cc1 | 60% |
| CC(C(=O)c1ccccc1)n1cnc2ccccc2c1=O (stereo not drawn) | 104% |
| Cc1ccc(C)c(N2CCN(S(=O)(=O)c3ccc4c(c3)OCCO4)CC2)c1 | 76% |
| O=C(NCCOCCn1c(=O)oc2ccccc21)Nc1cccc(Cl)c1 | 75% |
| COc1ccc(/C=C\c2onc(C)c2S(=O)(=O)N2CCC(C(=O)Nc3cccc(C)c3C)CC2)cc1 | 68% |
| Cc1ccc(NC(=O)CSc2c3c(nc4ccccc24)CCCC3)cc1F | 30% (active) |
| Cn1nccc1C(=O)NCc1ccc2c(c1)CCN2C(=O)c1ccccc1 | 90% |
| COc1ccc(N2CCN(C(=O)CCc3c(C)nc4cc(-c5ccc(OC)cc5OC)nn4c3C)CC2)cc1 | 104% |
| Cc1ccc(CS(=O)(=O)c2ncc(Cl)c(C(=O)Nc3nc4ccc(C)cc4s3)n2)cc1 | 6% (active) |
| COc1ccc(NC(=O)C2=C(C)Nc3ncnn3C2c2cccn2C)cc1 (stereo not drawn) | 89% |
| Cc1ccc(-n2ncc(C(=O)NCc3ccccc3)c2C2CCN(C(=O)OC(C)(C)C)CC2)cc1 | 94% |
| CCC(=O)N1c2ccccc2CC1C(=O)NCCN1CCN(c2cccc(Cl)c2)CC1 (stereo not drawn) | 87% |
| CCN(CC)C(=O)c1sc2c(c1C)c(=O)n(-c1ccc(Cl)c(Cl)c1)c(=O)n2Cc1ccccc1C#N | 83% |
| COc1ccc(C(=O)Nc2cccc(-c3nc4cccnc4s3)c2C)c(OC)c1 | 103% |
| Cc1cccc(Cn2nnc3c(=O)[nH]c(C4CCCN(C(=O)c5ccccc5Cl)C4)nc32)c1 (stereo not drawn) | 71% |
| O=C1CC(c2ccccc2)Cc2[nH]c(=O)c(C(=O)Nc3ccc(OC(F)(F)F)cc3)cc21 (stereo not drawn) | 163% |
